Compound activity: PubChem BioAssay, several laboratories
A selection: hits, their analogues and other compounds. The true share with any hit is near 1.1%.
Mtb BioA inh: M. tuberculosis BioA enzyme inhibitors, primary screen, biochemical, plate reader, single point, HTS; purified M. tuberculosis BioA enzyme; inhibition, % at 9.99 µM; hit rate 0.096% among 360,000; in the data active = inhibition above about 40%
BJeLR viability: MLPCN primary cell-based screen for lethality selective to Ras in HRASV12 cells; BJeLR (HRASV12) viability, CellTiter-Glo ATP luminescence, 48 h; AID 1554, 2009; hit rate 0.17% among 300,000; inhibition, % (no concentration beside the values); in the data active = inhibition above about 50%
Y pestis TopoI: Yersinia pestis topoisomerase I inhibitors, primary screen, biochemical, cleavage product accumulation, plate reader, single point. Y. pestis Topo-I cleavage product accumulation. activity, % at 10 µM. hit rate 0.064% among 360,000. AID 504884, 2011; in the data active = activity above about 50%, passing the limit was not always enough
MazF activator: activators of E. coli MazEF toxin-antitoxin RNase, primary screen, biochemical, fluorescence, uHTS. hit rate 0.32% among 350,000. AID 504720, 2011. activation, % at 20 µM. Endoribonuclease toxin MazF (Escherichia coli (strain K12)), P0AE70. FAM/BHQ RNA-DNA oligo cleavage fluorescence, 5 h; in the data active = activation above about 50%
Target sequence (P0AE70 whole entry, looked up): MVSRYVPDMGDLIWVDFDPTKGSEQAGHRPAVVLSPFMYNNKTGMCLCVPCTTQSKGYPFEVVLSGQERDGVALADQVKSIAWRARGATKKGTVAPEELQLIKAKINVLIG
3CLpro inhibitor: SARS-CoV 3CLpro protease inhibitors, primary screen, biochemical, quenched FRET | Replicase polyprotein 1ab (Severe acute respiratory syndrome coronavirus), P0C6X7 | recombinant SARS-CoV 3CLpro, quenched FRET peptide cleavage | inhibition, % at 6 µM | hit rate 0.14% among 290,000 | AID 1706, 2009; in the data active = inhibition above about 12%
PfHsp40 yeast: rescue of yeast from PfHsp40 toxicity, primary screen, S. cerevisiae, ATP luminescence; growth rescue, % at 12.5 µM; hit rate 0.68% among 340,000; S. cerevisiae expressing PfHsp40, growth rescue; in the data active = growth rescue above about 28%, passing the limit was not always enough;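 note: yeast W303a lacking pdr1 and pdr3 grown in galactose medium; growth measured after three days at 30 °C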
* = called active by the depositor; . = no result shown.

SMILES	Mtb BioA inh	BJeLR viability	Y pestis TopoI	MazF activator	3CLpro inhibitor	PfHsp40 yeast
Oc1cc2c(cc1O)C1c3ccc(O)c(O)c3OCC1(O)C2 (stereo not drawn)	0	.	1	264*	4	0
N/C(=N\OC(=O)c1ccc2ccccc2c1)c1ccncc1	1	1	-1	1	-3	1
COc1cc(N=Nc2ccc3ccccc3c2)ccc1O	1	3	-4	2	0	153*
COc1cc(NC(=O)c2ccc3c(c2)OCCO3)ccc1NC(=O)c1cccs1	.	.	-11	8	0	71*
O=C(CN1CCCC1)N/N=C/c1c(O)ccc2ccccc12	-1	11	-3	-29	-2	52*
Cc1ccc(NC(=O)CS(=O)CC(=O)Nc2ccccc2-c2ccc(C)o2)cc1 (stereo not drawn)	-1	-10	13	300*	4	0
COc1ccc(C[C@H]2NC[C@H](O)[C@H]2OC(C)=O)cc1	0	82*	3	4	.	0
CN(C)c1ccc(C(=O)/C=C/c2ccc(Br)cc2)cc1	-2	6	2	-32	-2	-1
CC(OC(=O)c1c2c(nc3ccccc13)/C(=C\c1ccc3c(c1)OCO3)CCC2)C(=O)Nc1ccc(S(N)(=O)=O)cc1 (stereo not drawn)	-4	.	-4	165*	-22	2
O=[N+]([O-])c1ccc(/C=N/n2c(CO)nc3ccccc32)s1	-2	3	-2	99*	-3	-1
S=C(NCc1ccco1)Nc1ccc(Cl)c(Cl)c1	0	-2	-3	12	5	36*
COc1cnc(-c2ccccn2)nc1Sc1ccc(C)cc1	.	-5	2	17	3	359*
C[C@H]1CN([C@@H](C)CO)C(=O)c2cccc(N(C)C)c2O[C@H]1CN(C)C(=O)Nc1ccccc1	-1	.	.	.	.	.
CCCNC(=O)N[C@H]1CC[C@@H](CC(=O)N2CCN(C)CC2)O[C@H]1CO	-1	.	.	.	.	.
Cn1nc(C(F)(F)F)c(/C=N/OC(=O)c2ccccc2Cl)c1SCc1ccc(Cl)cc1	.	-2	35	10	1	52*
COc1ccc(/C=C2\SC(=S)N(NS(=O)(=O)c3ccc(C)cc3)C2=O)c(OC)c1	-6	1	-1	-2	2	0
C[C@@H]1CCCCO[C@@H](CN(C)Cc2ccc(C(F)(F)F)cc2)[C@H](C)CN([C@@H](C)CO)C(=O)c2cc(NC(=O)CCCN(C)C)ccc2O1	0	.	.	.	.	.
Oc1c(C(Nc2cccc(C(F)(F)F)c2)c2cccnc2)ccc2cccnc12 (stereo not drawn)	.	1	-6	-22	7	382*
C[C@H](CO)N1C[C@H](C)[C@@H](CN(C)C(=O)CN(C)C)Oc2ncc(-c3ccccc3F)cc2C1=O	-1	.	.	.	.	.
O=c1cc(CSc2nnc(COc3ccc(Cl)cc3)o2)c2ccccc2[nH]1	.	-9	23	51*	-1	0
COc1cccc(CSc2nc3sc(C)c(C)c3c(=O)n2Cc2ccco2)c1	-2	2	-6	4	-4	0
C[C@@H]1CCCCO[C@@H](CN(C)C(=O)Nc2ccccc2)[C@H](C)CN([C@@H](C)CO)C(=O)c2cc(NC(=O)c3ccccc3)ccc2O1	1	.	.	.	.	.
Cc1c(C(=O)Nc2ccc3c(c2)OCCO3)sc2nc(-c3ccccc3)cn12	-2	8	21	-11	-2	145*
C[C@H]1CN([C@@H](C)CO)C(=O)c2cc(NS(=O)(=O)c3cn(C)cn3)ccc2O[C@@H]1CN(C)CC1CCCCC1	7	.	.	.	.	.
Oc1c(C(Nc2ccccn2)c2cccnc2)cc(Cl)c2cccnc12 (stereo not drawn)	.	16	5	-4	5	318*
SMILES	Mtb BioA inh	BJeLR viability	Y pestis TopoI	MazF activator	3CLpro inhibitor	PfHsp40 yeast
COC1=C(Nc2ccccc2OC)C(=O)c2ccccc2C1=O	1	5	-11	12	3	1
Cc1ccccc1OCC(O)Cn1c2ccccc2c2ccccc21 (stereo not drawn)	-2	1	-8	-6	8	111*
CC(=O)Nc1sc2c(c1C#N)CCCCC2	-4	.	-6	-8	-1	1
NC(=S)N/N=C/c1ccccc1	.	3	1	5	3	0
COc1ccc(NC(=O)N(C)C[C@@H]2Oc3c(NC(=O)NC4CCCCC4)cccc3C(=O)N([C@H](C)CO)C[C@@H]2C)cc1	-3	.	.	.	.	.
COc1ccc(S(=O)(=O)N(C)C[C@@H]2OCCCC[C@H](C)Oc3ccc(NC(=O)Nc4c(C)noc4C)cc3C(=O)N([C@@H](C)CO)C[C@H]2C)cc1	2	.	.	.	.	.
CCOc1cccc(/C=C/c2ccc3cccc(O)c3n2)c1O	-2	-2	2	14	-4	2
COc1ccc2c(c1)OC[C@H]1[C@H]2N2C(=O)c3ccc(F)cc3NC(=O)[C@@]2(C)[C@H]1c1ccccc1	-3	.	0	-3	.	3
Cc1ccc(C(=O)c2sc3nsc(C)c3c2N)cc1	.	2	4	62*	5	0
CCCNC(=O)C[C@@H]1CC[C@H]2[C@H](COc3ccc(NC(=O)C4CCCC4)cc3C(=O)N2C)O1	1	.	.	.	.	.
Cc1cccc2cc3c(N)c(C(=O)Nc4ccc(N5CCOCC5)cc4)sc3nc12	-1	4	-5	-28	3	12
CC1=CC(=O)C=C(C)C1=NOc1ccccc1[N+](=O)[O-]	.	51*	-6	12	6	0
COc1ccc(S(=O)(=O)Nc2ccc3ccccc3c2)cc1C	-1	11	-2	5	6	31*
c1ccc2c(c1)c1c(c3ccccc32)CN2CCCC2C1 (stereo not drawn)	.	.	-4	-9	.	76*
Cc1nc2ccc(C(C(F)(F)F)(C(F)(F)F)C(F)(F)F)cc2[nH]1	1	20	-5	5	2	241*
C=CCN(CC=C)C(=S)NC(=O)c1ccc(C)c(Br)c1	.	-6	-1	0	3	296*
C[C@@H]1CCCCO[C@H](CN(C)S(=O)(=O)c2ccc(F)cc2)[C@@H](C)CN([C@@H](C)CO)C(=O)c2cc(NC(=O)Nc3cccc4ccccc34)ccc2O1	-3	.	.	.	.	.
CCC(C)c1ccc(N2C(=O)NC(=O)/C(=C/c3cccn3CCOc3ccc(C)cc3)C2=O)cc1 (stereo not drawn)	.	3	-3	124*	1	0
O=[N+]([O-])c1cc2oc3c(c2c(C=NCc2ccncc2)c1O)CCCC3	.	.	-15	7	3	48*
